# Records with an inconclusive call do not appear. Calls of active or inactive are those of the source. Unless noted, how the calls were made is not given here.
# Columns and labels:
# [1] = Immunotoxin (HA22) sensitization/mitigation study. Vehicle arm (PBS) (AID 1159510); further: potency means the concentration at half of the fitted maximal effect
# [2] = Immunotoxin (SS1P) sensitization/mitigation study. Vehicle arm (DMEM) (AID 1159513); further: potency means the concentration at half of the fitted maximal effect
# [3] = High-throughput drug toxicity screening in the BPDCN cell line Gen2.2 (AID 1224824); settings: Gen2.2 BPDCN cells; at 45.8 µM (top of the series);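 further: cells exposed to compounds for 48 h before reading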
# In short: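 Gen2.2 cells, 500 per well in phenol red-free RPMI with 10% FBS, exposed to compounds 48 h at 37 C, 5% CO2; viability by CellTiter-Glo luminescence. Percent activity scaled to DMSO (100%) and 9.2 uM bortezomib final (0%).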
# [4] = High-throughput drug toxicity screening in the BPDCN cell line Cal-1 (AID 1224825); settings: Cal-1 BPDCN cell viability, qHTS; at 45.8 µM (top of the series)
# In short: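 Cal-1 cells, 500 per well in phenol-red-free RPMI with 10% FBS, exposed to compounds for 48 hours at 37C, 5% CO2. Viability read by CellTiter-Glo luminescence; percent activity normalized to DMSO (100%) and 9.2 uM bortezomib final (0%).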
# [5] = qHTS assay for measurement of the activity of small molecule inhibitors on Zika virus induced Caspase-3 activity in human iPSC derived neural progenitor cells (hNPCs) (AID 1224857; active means well fitted inhibition curve with a large enough effect; further: % of control where 0% means no effect; nearly all actives have a fitted effect of over 65% in size)
# In short: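 hNPCs seeded 350 cells/well, cultured 16–20 h; compounds added 1 h before ZIKV (2 FFU/cell), 37 C 6 h. Caspase-Glo 3/7 luminescence after 30 min RT; % inhibition from induction scaled to uninfected (0%) and infected (100%) wells.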
# [6] = qHTS assay for measurement of the activity of small molecule inhibitors on Zika virus induced Caspase-3 activity in human astrocytoma cells (AID 1224859; active means well fitted inhibition curve with a large enough effect;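 further: plate controls were ZIKV-infected untreated cells for no effect and uninfected cells for full effect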)
# In short: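 Luminescence read-out (Caspase-Glo 3/7, 30 min RT) of caspase activity in SNB-19 cells infected 6 h with ZIKV, 2 FFU/cell, after 1 h compound pretreatment; % inhibition from induction normalised to uninfected (0%) and infected (100%) wells.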
# [7] = qHTS Screen of the MIPE 4.0 Collection Against Ewings Sarcoma (RDES) (AID 1259252; active means well fitted inhibition curve with a large enough effect; further: nearly all actives have a fitted effect of over 35% in size; further: potency means the concentration at half of the fitted maximal effect)
# In short: (§1)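 Log-phase cells in RPMI with 5% FBS attached for 4 h, then received compounds as a titration for 48 h at 37C, 5% CO2. Viability was read by CellTiter-Glo luminescence and normalized to DMSO and no-cell wells.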
# [8] = qHTS Screen of the MIPE 4.0 Collection Against Ewings Sarcoma (EW8) (AID 1259255; active means well fitted inhibition curve with a large enough effect; further: nearly all actives have a fitted effect of over 35% in size; further: potency means the concentration at half of the fitted maximal effect;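 on viability: 100% = DMSO-treated cells and 0% = medium-only wells without cells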)
# In short: as §1
# [9] = qHTS Screen of the MIPE 4.0 Collection Against Ewings Sarcoma (TC71) (AID 1259253; active means well fitted inhibition curve with a large enough effect; further: potency means the concentration at half of the fitted maximal effect; nearly all actives have a fitted effect of over 40% in size)
# In short: as §1
compound,measurement,setting,value
COc1ccc(C=Cc2cc(OC)c(OC)c(OC)c2)cc1O,Potency,[1],inactive
same,Potency,[2],1.9 nM (active)
CC(C)(C)OC(=O)Nc1ccc(-c2cc(C(=O)NCCCCCCC(=O)NO)no2)cc1,Potency,[1],93.5 nM (active)
same,Potency,[2],1180 nM (active)
CC1(C)OC2=C(C(=O)c3ccccc3C2=O)[C@H](NCc2ccccc2)[C@H]1O,Potency,[1],2640 nM (active)
same,Potency,[2],13200 nM (active)
c1ccc(-c2nn3c(c2-c2ccnc4cc(OCCN5CCOCC5)ccc24)CCC3)nc1,Potency,[1],26400 nM (active)
same,Potency,[2],inactive
CCOc1cc2ncc(C#N)c(Nc3ccc(OCc4ccccn4)c(Cl)c3)c2cc1NC(=O)/C=C/CN(C)C,Potency,[1],4690 nM (active)
same,Potency,[2],935 nM (active)
O=c1[nH]nc(Sc2ncc([N+](=O)[O-])s2)n1-c1ccc2c(c1)OCCO2,Potency,[1],264 nM (active)
same,Potency,[2],20900 nM (active)
C[C@@H]1CCN(C(=O)CC#N)C[C@@H]1N(C)c1ncnc2[nH]ccc12,Potency,[1],inactive
same,Potency,[2],inactive
C=CC(=O)Nc1cccc(Oc2nc(Nc3ccc(N4CCN(C)CC4)cc3OC)ncc2Cl)c1,Potency,[1],16600 nM (active)
same,Potency,[2],23500 nM (active)
CCOc1ccc(Nc2nc(-c3c(C)nc4ccccn34)cs2)cc1,Potency,[1],10.5 nM (active)
same,Potency,[2],5.9 nM (active)
Cc1cccc(C#Cc2ccccc2)n1,Potency,[1],inactive
same,Potency,[2],inactive
COc1cccc2cc(-c3nc(C4CCC(C(=O)O)CC4)n4ncnc(N)c34)[nH]c12 (centres undefined),Potency,[1],6620 nM (active)
same,Potency,[2],235 nM (active)
C=CCON=C(C[C@H]1O[C@@H]2O[C@]3(C)CC[C@@H]4[C@H](C)CC[C@@H]([C@H]1C)[C@@]24OO3)[C@H]1O[C@@H]2O[C@]3(C)CC[C@H]4[C@H](C)CC[C@@H]([C@@H]1C)[C@@]24OO3,Potency,[1],16.6 nM (active)
same,Potency,[2],235 nM (active)
same,"cell viability, % of control (lower = more cytotoxic)",[3],19.7%
same,viability (% of control),[4],23.2%
same,Potency,[5],inactive
same,Potency,[6],inactive
same,Potency,[7],469 nM (active)
same,Potency,[8],296 nM (active)
Cc1nnc(C(C)C)n1C1CC2CCC(C1)N2CC[C@H](NC(=O)C1CCC(F)(F)CC1)c1ccccc1 (some centres undefined),Potency,[1],inactive
same,Potency,[2],inactive
Cc1cc(C=c2sc3nc4ccccc4n3c2=O)c(C)n1-c1ccccc1,Potency,[1],18700 nM (active)
same,Potency,[2],9350 nM (active)
O=C(Oc1ccc([N+](=O)[O-])cc1)N1CCC(C(O)(c2ccc3c(c2)OCO3)c2ccc3c(c2)OCO3)CC1,Potency,[1],5260 nM (active)
same,Potency,[2],inactive
same,"cell viability, % of control (lower = more cytotoxic)",[3],40.5%
same,viability (% of control),[4],64.3%
same,Potency,[5],inactive
same,Potency,[6],inactive
same,Potency,[8],inactive
COc1cc2c(cc1OC)CC(=O)N(CCCN(C)C[C@H]1Cc3cc(OC)c(OC)cc31)CC2,Potency,[1],inactive
same,Potency,[2],inactive
Cc1cccc(-c2[nH]ncc2-c2ccc3ncccc3n2)n1,Potency,[2],inactive
CCCCc1nc2cc(C=CC(=O)NO)ccc2n1CCN(CC)CC,Potency,[1],118 nM (active)
same,Potency,[2],264 nM (active)
CCOC(=O)[C@@H](N)CCC(=O)N[C@@H](CSCc1ccccc1)C(=O)N[C@@H](C(=O)OCC)c1ccccc1,Potency,[1],23500 nM (active)
same,Potency,[2],inactive
CC(C)Oc1cc(Nc2nc(N[C@@H](C)c3ccc(F)cn3)ncc2Cl)[nH]n1,Potency,[1],20900 nM (active)
same,Potency,[2],20900 nM (active)
CC(=O)Nc1ccc(OC[C@](C)(O)C(=O)Nc2ccc([N+](=O)[O-])c(C(F)(F)F)c2)cc1,Potency,[1],inactive
same,Potency,[2],inactive
same,"cell viability, % of control (lower = more cytotoxic)",[3],138%
same,viability (% of control),[4],106%
same,Potency,[6],inactive
same,Potency,[8],inactive
Nc1ccc(-c2ccc3ncc4ccc(=O)n(-c5cccc(C(F)(F)F)c5)c4c3c2)cn1,Potency,[1],18.7 nM (active)
same,Potency,[2],52.6 nM (active)
O=C(O)CC/C=C\CC[C@H]1[C@@H](N2CCCCC2)[C@@H](O)C[C@@H]1OCc1ccc(-c2ccccc2)cc1,Potency,[1],inactive
same,Potency,[2],inactive
C[C@@H](Oc1cc(-n2cnc3ccc(CN4CCN(C)CC4)cc32)sc1C(N)=O)c1ccccc1C(F)(F)F,Potency,[1],13.2 nM (active)
same,Potency,[2],1.9 nM (active)
Cc1nc(-c2ccc(-c3ccc(C(=O)N4CCc5cc6c(cc54)C4(CCN(C)CC4)CO6)cc3)c(C)c2)no1,Potency,[1],23500 nM (active)
same,Potency,[2],26400 nM (active)
same,"cell viability, % of control (lower = more cytotoxic)",[3],163%
same,viability (% of control),[4],126%
same,Potency,[5],inactive
same,Potency,[6],inactive
same,Potency,[7],inactive
same,Potency,[8],inactive
Cn1cncc1[C@@](N)(c1ccc(Cl)cc1)c1ccc2c(c1)c(-c1cccc(Cl)c1)cc(=O)n2C,Potency,[1],11800 nM (active)
same,Potency,[2],20900 nM (active)
Cc1ccccc1-n1c(Cn2cnc3c(N)ncnc32)nc2cccc(C)c2c1=O,Potency,[1],23500 nM (active)
same,"cell viability, % of control (lower = more cytotoxic)",[3],68.3%
same,viability (% of control),[4],9.3%
same,Potency,[5],inactive
same,Potency,[6],inactive
same,Potency,[9],1870 nM (active)
same,Potency,[8],5260 nM (active)
